Compound activity as filed in PubChem BioAssay.
A selection: hits, their analogues and other compounds. The true share with any hit is near 22%.
CYP2C19 act: activators of human cytochrome P450 2C19 | recombinant CYP2C19, luciferin-H EGE luminescence; stronger effect = higher value; 0 = fully inhibited enzyme, 1 = untreated enzyme | AID 1025 | activation factor at 5 µM | 96,000 tested, under 10 active;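 active = activation factor of at least 2 at 5 µM in the primary screen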
CYP2C9 act: activators of human CYP2C9; AID 1024; P11712; recombinant CYP2C9, luciferin-H conversion, luminescence; stronger effect = higher value; factor 1 = untreated enzyme, 0 = blocked; 96,000 tested, 1.4% active; activation factor at 5 µM;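 active = activation factor of 2 or more for CYP2C9 at a 5 µM dose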
Target sequence (P11712 whole entry, looked up): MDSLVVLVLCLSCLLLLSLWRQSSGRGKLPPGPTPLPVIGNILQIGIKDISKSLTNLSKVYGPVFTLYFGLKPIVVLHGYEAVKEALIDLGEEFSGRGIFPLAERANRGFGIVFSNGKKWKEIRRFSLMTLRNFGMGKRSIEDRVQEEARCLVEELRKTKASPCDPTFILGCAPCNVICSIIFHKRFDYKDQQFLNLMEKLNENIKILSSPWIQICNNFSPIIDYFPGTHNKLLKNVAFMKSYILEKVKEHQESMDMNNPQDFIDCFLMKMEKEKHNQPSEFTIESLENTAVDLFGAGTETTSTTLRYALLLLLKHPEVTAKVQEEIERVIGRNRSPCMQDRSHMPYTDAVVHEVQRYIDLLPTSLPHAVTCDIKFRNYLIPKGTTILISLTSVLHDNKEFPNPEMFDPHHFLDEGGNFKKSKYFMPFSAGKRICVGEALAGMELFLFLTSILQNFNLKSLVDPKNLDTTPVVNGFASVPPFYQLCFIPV
Measles CPE: protection of cells from measles virus; Measles virus-infected cells, CPE protection, absorbance; protection (pct of control), % at 4 µM; 140,000 tested, 1.5% active; AID 841; in the data active = protection mostly above about 24%, no sharp cut-off; inactive = mostly below about 26%
CYP2C19 inh: inhibitors of human CYP2C19 | 96,000 tested, 21% active | inhibition, % at 5 µM | CYP2C19 Supersomes, luciferin-H EGE luminescence, 30 min | P33261;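 active = CYP2C19 inhibition above a set limit at 5 µM in the primary screen, cut at about 50% in these data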
CYP2C9 inhib: inhibitors of human CYP2C9 | inhibition, % at 5 µM | AID 777 | 96,000 tested, 20% active | CYP2C9 Supersomes, luciferin-H conversion, luminescence;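 active = blocking of liver enzyme CYP2C9 beyond about 50% at 5 µM, limit read from the data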
Hits are given with their value; – = inactive; · = no result shown.

SMILES	CYP2C19 act	CYP2C9 act	Measles CPE	CYP2C19 inh	CYP2C9 inhib
COc1cc(OC)cc(C(=O)NCc2cccnc2)c1	–	–	–	62	–
COc1ccccc1N1CSC2=C(C#N)C(c3ccc(SC)cc3)CC(=O)N2C1 (stereo not drawn)	–	–	–	–	88
CC(C)(C)c1ccc(C(=O)Nc2ccccc2NC(=O)c2ccco2)cc1	·	·	–	·	·
CC1=CC(c2ccccc2)n2nc(NS(=O)(=O)c3ccc(C)cc3)nc2N1 (stereo not drawn)	–	–	–	–	–
CCCCC1(CC(=O)OC)C(=O)N(c2ccccc2)N(c2ccccc2)C1=O	·	·	–	·	·
CC(=O)C1=C(O)C(=O)N(CCCO)C1c1ccccc1 (stereo not drawn)	–	–	–	–	–
COc1cccc(/C=N/NC(=O)CSc2nnc(C)n2-c2ccccc2)c1O	–	–	–	–	–
CCOC(=O)CCP(=O)(O)C(O)c1ccccc1 (stereo not drawn)	–	–	–	–	–
CC(C)c1nc(SCC(=O)NCc2ccccc2)n[nH]1	–	–	–	54	–
COCCn1nnnc1C(c1cccs1)N1CCN(c2ccccc2)CC1 (stereo not drawn)	–	–	–	–	50.8
Cn1c(SCC(=O)N2c3ccccc3CCc3ccccc32)nnc1-c1ccc(O)cc1	·	·	–	·	·
CCN1CC2([N+](=O)[O-])C=CC(=O)C([N+](=O)[O-])(C1)C2CC(=O)c1ccccc1 (stereo not drawn)	–	–	27	–	–
Cc1ccnc(NS(=O)(=O)c2ccc(NC(=O)C3CCCO3)cc2)n1 (stereo not drawn)	–	–	–	–	–
O=C(CSc1nc(-c2ccc(F)cc2)cs1)N1CCN(C(=O)c2ccco2)CC1	–	–	–	76	–
CCOC(=O)c1nnn(-c2nonc2N)c1-c1ccccc1	–	–	–	72	–
O=c1[nH]c(-c2ccccc2O)nc2c1CCCC2	–	–	–	–	–
CCc1cccc(CC)c1N(COC)C(=O)Cn1nnc2ccccc21	–	–	–	82	100
Clc1ccc(Nc2nc(-c3cccnc3)cs2)cc1	–	–	–	83	–
Cc1noc(C)c1S(=O)(=O)N(CC(=O)N1CCCCCC1)c1ccc(C(C)C)cc1	–	–	–	71.5	76.9
Cc1nc(CC(=O)Nc2nc(-c3ccccc3)cs2)cs1	–	–	–	52	–
COc1cc(-n2cnnn2)ccc1S(=O)(=O)N1CCOCC1	–	–	–	–	–
O=c1[nH][nH]c(-c2ccccc2)c1C=Nc1ccccc1Cl	–	–	–	88	–
COc1ccccc1NC(=S)NCCc1ccc(Cl)cc1	–	–	–	71	–
Nn1c(SCC(=O)Nc2ccc(F)cc2)nnc1C1CCCCC1	–	–	–	–	–
CCOC(=O)c1c(C)sc(Sc2ccc(Cl)cc2[N+](=O)[O-])c1OC	–	–	–	81	–
SMILES	CYP2C19 act	CYP2C9 act	Measles CPE	CYP2C19 inh	CYP2C9 inhib
COC(=O)c1ccc(-c2ccco2)n1Cc1cccc(C)c1	–	–	–	60	81
Cc1cc(NC(=O)c2ccccc2NS(=O)(=O)c2c(C)c(C)cc(C)c2C)no1	–	–	–	–	66
CCCCNC(=O)CSc1nnc(NC(C)=O)s1	–	–	–	–	–
COc1ccc(C(=O)NC(=S)NCc2ccccc2)cc1	–	–	–	–	–
O=C(c1ccc(F)cc1)N1CCC(O)(c2cccnc2)CC1	–	–	–	69	–
Cc1nc(SCC(=O)NC(=O)NCc2ccccc2)nc(C)c1C	–	–	–	59	–
c1cncc(-c2noc(CC3CCCCC3)n2)c1	–	–	–	80	–
CCOc1ccc(NC(=O)CSc2nc(-c3cccs3)cc(C(F)(F)F)n2)c([N+](=O)[O-])c1	·	·	–	·	·
CCN(CC)S(=O)(=O)c1ccc(N2CCOCC2)c(NC(=O)c2cccc3ccccc23)c1	·	·	–	·	·
Cc1c(NC(=O)Cn2ccc([N+](=O)[O-])n2)c(=O)n(-c2ccccc2)n1C	–	–	–	–	–
Cc1ccc(C(=O)OCC(=O)Nc2ccc3c(c2)OCO3)cc1S(=O)(=O)N1CCOCC1	–	–	–	–	50.6
O=C(Cc1cccc2ccccc12)N/N=C/c1ccc(Sc2nc3ccccc3s2)o1	–	–	–	–	76
CCOc1ccc(CN2CCN(C(=O)c3ccccc3)CC2)cc1	–	–	–	–	–
c1ccc(CN2CCOCC2)cc1	–	–	–	–	–
O=C(CSc1nnc(Cc2cccs2)n1-c1ccccc1)Nc1ccc2c(c1)OCCO2	–	–	–	85	89
Cc1ccc(-n2c(=O)cc(NCc3cccnc3)[nH]c2=O)cc1	–	–	–	–	–
O=c1nc(N2CCOCC2)ccn1-c1nc(-c2ccccc2)oc1-c1ccccc1	–	–	–	–	55
Cc1nn(C(C)(C)C)c(OC(=O)c2ccco2)c1Sc1ccccc1	–	–	–	–	61.4
COc1ccc(N2CCN(c3ncnc4c3[nH]c3ccccc34)CC2)cc1	–	–	–	–	–
Cc1ccc(NC(=O)CSC(N)=O)cc1Cl	–	–	–	–	–
COc1ccc(N/C=C2/CCCCC2=O)cc1	–	–	–	–	–
O=C(Nc1cccc(NC(=O)c2ccccc2[N+](=O)[O-])n1)c1ccccc1[N+](=O)[O-]	–	–	–	–	–
O=C(OCCN1CCOCC1)c1ccc2c(c1)OCCO2	–	–	–	–	–
CC1=Nc2ncnn2C(c2ccccc2)/C1=N\O (stereo not drawn)	–	–	–	–	–
CCOc1cc2[nH]c(=S)n(CCc3ccc(OC)c(OC)c3)c(=O)c2cc1OCC	–	–	–	–	–
SMILES	CYP2C19 act	CYP2C9 act	Measles CPE	CYP2C19 inh	CYP2C9 inhib
Cc1ccc(CNC(=O)C2CCCCC2C(=O)O)cc1 (stereo not drawn)	–	–	–	–	–
CC1Nc2ccccc2C(=O)N1NS(=O)(=O)c1ccccc1 (stereo not drawn)	·	·	–	·	·
COc1cc(NC(=O)C2CCCCC2)c(OC)cc1NC(=O)c1ccco1	–	–	–	62	–
COc1cc(CNn2nnnc2N)ccc1OCc1c(Cl)cccc1Cl	–	–	–	62	–
COc1ccc(N(CC(=O)NCc2ccco2)S(C)(=O)=O)cc1Cl	–	–	–	66	–
Cc1ccccc1-c1ccc(=O)n(CC(=O)Nc2ccc(N3CCOCC3)cc2)n1	–	–	–	–	–
Cc1cc(C)c(S(=O)(=O)c2ccccc2C)c(Cl)n1	–	3.6	–	66	–
CCN(CC)S(=O)(=O)c1ccc(NC(=O)CCC2CCCCC2)cc1	–	–	–	78	93
Cc1ccc(NC(=O)/C(=C\c2ccc3c(c2)OCO3)NC(=O)c2ccco2)cc1	–	–	–	–	84
COc1ccc(C(=O)N2CCCC2)cc1S(=O)(=O)N1CCOCC1	–	–	–	–	–
